Results taken from the antibiotic and cytotoxicity screens of Wong et al. (2023).
The whole screen tested about 39,000 compounds, of which about 1,500 (3.8%) were called active. Only a selection was taken, and actives are over-represented in it overall.

Tested on: HSkMC (human skeletal muscle cells)
Test: cytotoxicity call (relative viability < 0.9)
Conditions: 10 µM

Row | Compound | cytotoxicity call
1 | CCC[C@@H](CN)c1ccc(F)cc1 | inactive
2 | CNc1ccc2oc(C[C@H]3O[C@@]4(CC[C@H]3C)O[C@H]([C@H](C)C(=O)c3ccc[nH]3)[C@H](C)C[C@H]4C)nc2c1C(=O)O | active
3 | Cc1scc(CCN)c1C | inactive
4 | CCN(C)C(=O)Oc1cccc(C(C)N(C)C)c1.O=C(O)C(O)C(O)C(=O)O (centres undefined) | inactive
5 | CC1=NCCc2c1[nH]c1cc(O)ccc21.Cl.O.O | inactive
6 | Cc1cnc(C(=O)N2C[C@H]3CNC[C@H]3C2)cn1 | inactive
7 | CC12CCC3C(CC=C4CC(O)CCC43C)C1CCC2=O (centres undefined) | inactive
8 | COc1cc(CCN)ccc1O | inactive
9 | COC(=O)[C@]1(Cc2ccccc2N=[N+]=[N-])N=C(c2ccc(OCCCO)cc2)O[C@@H]1c1ccccc1N=[N+]=[N-] | active
10 | O=C(NN=Cc1ccc([N+](=O)[O-])o1)c1cc([N+](=O)[O-])cc([N+](=O)[O-])c1O | inactive
11 | CC[C@@]1(O)C[C@H](O[C@H]2C[C@H](N(C)C)[C@H](O)[C@H](C)O2)c2c(cc3c(c2O)C(=O)c2c(O)ccc(O)c2C3=O)[C@H]1C(=O)OC | inactive
12 | CC[C@@H](C)[C@H]1NC(=O)C(C(C)=O)=C1O | inactive
13 | CC(C)Oc1ccc(CCN)cc1 | inactive
14 | CCCCCCCCCCCCCC(=O)O[C@@H]1[C@@H](C)[C@@]2(O)[C@@H](C=C(CO)C[C@]3(O)C(=O)C(C)=C[C@@H]23)[C@@H]2C(C)(C)[C@]12OC(C)=O | active
15 | COc1cc2c3cc1Oc1c(OC)c(OC)cc4c1C(Cc1cccc(c1)Oc1ccc(c(O)c1)CC3N(C)CC2)N(C)CC4.Cl.Cl (centres undefined) | inactive
16 | Cc1noc(C)c1CN1CCNCC1 | inactive
17 | CN1C(=O)[C@]23CC4=CC=C[C@H](O)[C@H]4N2C(=O)[C@@]1(CO)SS3 | active
18 | O=c1[nH]c2cc(N3CCNCC3)ccc2o1 | inactive
19 | Cc1cc(OC(=O)N(C)C)cc(=O)n1C | inactive
20 | O=C1C=C2C(=CCOC2O)O1 (centres undefined) | active
21 | CCn1nc(-c2cccnc2)nc2c(=O)n(C)c(=O)nc1-2 | active
22 | C[C@H]1CN([C@@H](C)CO)C(=O)CCCn2cc(nn2)CO[C@H]1CN(C)C(=O)Oc1ccc2ccccc2c1 | inactive
23 | CC1OC(OC2C=C3CCC4C(CCC5(C)C(c6ccc(=O)oc6)CCC45O)C3(C)CC2)C(O)C(O)C1O (centres undefined) | active
24 | Nc1ccc(-c2ccc(N)cc2)cc1 | inactive
25 | CCC1CN2CCc3cc(OC)c(OC)cc3C2CC1CC1NCCc2cc(OC)c(OC)cc21.Cl.Cl (centres undefined) | inactive
26 | COP(=O)(OC)OC(Br)C(Cl)(Cl)Br (centres undefined) | inactive
27 | CN1C[C@@H](NC(=O)C2CC2)[C@H]2OCCC[C@H]21 | inactive

Row | Compound | cytotoxicity call
28 | C[C@H]1C[C@H]2CNCC[C@@H]2O1 | inactive
29 | COc1ccc(C(CN(C)C)C2(O)CCCCC2)cc1.Cl (centres undefined) | inactive
30 | Cl.c1ccc2c(c1)OCC(C1=NCCN1)O2 (centres undefined) | inactive
31 | Br.COC(=O)C1=CCCN(C)C1 | inactive
32 | Cc1cccc(N2CCNCC2)n1 | inactive
33 | CC(C)=CCCC1(C)C=Cc2c(O)c3c(c(CC=C(C)C)c2O1)OC12C(=CC4CC1C(C)(C)OC2(CC=C(C)C(=O)O)C4O)C3=O (centres undefined) | active
34 | O=C1CCN(C(=O)C2CCC2)CC1 | inactive
35 | CN(C)C(=O)Oc1ccc[n+](C)c1.[Br-] | inactive
36 | COCC(=O)N1C[C@@H]2c3ccccc3CN[C@@H]2C1 | inactive
37 | C[N+]12CCC(CC1)C(OC(=O)C(O)(c1ccccc1)c1ccccc1)C2.[Br-] (centres undefined) | inactive
38 | Oc1cc(Cl)ccc1Oc1ccc(Cl)cc1Cl [listing 1 of 2 here] | inactive
39 | CC1OC(OC2C(O)C(O)C(O)C(O)C2O)C(N)CC1NC(=N)C(=O)O.Cl (centres undefined) | inactive
40 | CC[n+]1c(-c2ccccc2)c2cc(N)ccc2c2ccc(N)cc21.[Br-] | inactive
41 | CC(=O)N[C@@H]1[C@H](O[C@@H]2O[C@H](C[C@@H](O)[C@H]3O[C@@H](n4ccc(=O)[nH]c4=O)[C@H](O)[C@@H]3O)[C@H](O)[C@H](O)[C@H]2NC(=O)/C=C/CCCCCCCCC(C)C)O[C@@H](CO)[C@H](O)[C@H]1O | inactive
42 | N#CC[N+]12CCN(CC1)CC2 | inactive
43 | CC1=CC(=O)c2c(O)cccc2C1=O | active
44 | c1cc2c(cc1CN1CCNCC1)OCO2 | inactive
45 | Oc1ccc(Cl)cc1Cc1cc(Cl)ccc1O | inactive
46 | COCC12CN(C=O)C3C4C(OC)C1C3(C(OC)CC2O)C1CC2(O)C(OC)C(O)C4(OC(C)=O)C1C2OC(=O)c1ccccc1 (centres undefined) | inactive
47 | O=c1cccc2n1CC1CNCC2C1 (centres undefined) | inactive
48 | CC(=O)OC1C2CCC3C(C)(O)C4CC(O)C(C)(C)C4(O)C(O)CC13CC2(C)O (centres undefined) | inactive
49 | C=C(C)[C@H]1CN[C@H](C(=O)O)[C@H]1CC(=O)O | inactive
50 | Cc1nn[nH]n1 | inactive
51 | CC(=O)OCC1=C(C(=O)[O-])N2C(=O)C(NC(=O)CCCC(N)C(=O)[O-])C2SC1.[Zn+2] (centres undefined) | inactive
52 | CC(C)CC1C(=O)N2CCCC2C2(O)OC(NC(=O)C3C=C4c5cccc6[nH]c(Br)c(c56)CC4N(C)C3)(C(C)C)C(=O)N12.CS(=O)(=O)O (centres undefined) | inactive
53 | CC(C)[C@@H]1NC[C@@H]2CCCN2C1=O | inactive
54 | COCCCNC(=O)[C@@]1(Cc2ccccc2CN=[N+]=[N-])N=C(c2ccc(OCCCO)cc2)O[C@H]1c1ccccc1CN=[N+]=[N-] | inactive

Row | Compound | cytotoxicity call
55 | CCCCC(=O)N1CC[C@H]2CNC[C@H]21 | inactive
56 | CO[C@H]1[C@H]2CC[C@@H]1NC2 | inactive
57 | O=C1CO[C@]2(CNCCOC2)CN1CC1CC1 | inactive
58 | Oc1cc(Cl)ccc1Oc1ccc(Cl)cc1Cl [listing 2 of 2 here] | active
59 | Clc1ccc(C(c2ccc(Cl)cc2)C(Cl)(Cl)Cl)cc1 | inactive
60 | CN[C@@H](C)Cc1cnccn1 | inactive
61 | C[C@H]1[C@H](O)[C@@H](C)/C=C\C=C/CC\C=C/C=C\C=C/C=C\[C@@H](O[C@@H]2O[C@H](C)[C@@H](O)[C@H](N)[C@@H]2O)C[C@H]2O[C@@](O)(C[C@@H](O)[C@@H]2C(=O)O)C[C@@H](O)[C@@H](O)CC[C@@H](O)C[C@@H](O)C[C@@H](O)CC(=O)O[C@H]1C | inactive
62 | Cc1ncc(CNC(=O)N(CCCl)[NH2+][O-])c(N)n1 | inactive
63 | C[N+](C)(C)CCCCCCCCCC[N+](C)(C)C.[Br-].[Br-] | inactive
64 | CC1OC(OC2CCC3(C=O)C4CCC5(C)C(C6=CC(=O)OC6)CCC5(O)C4CCC3(O)C2)C(O)C(O)C1O (centres undefined) | active
65 | [N-]=[N+]=NCc1ccccc1C[C@]1(C(=O)N2CCCCC2)N=C(c2ccc(OCCCO)cc2)O[C@H]1c1ccccc1N=[N+]=[N-] | inactive
66 | Nc1c[n+](CCc2ccccc2)no1 | inactive
67 | NC[C@@H](O)c1ccccc1 | inactive
68 | COc1ccc(OC(=O)N(C)C[C@@H]2OCc3ccccc3-c3c(n(C)c4ccccc34)C(=O)N([C@@H](C)CO)C[C@H]2C)cc1 | inactive
69 | Cc1cc(N(C)C)ccc1C[C@@H](C)N | inactive
70 | N#C[C@]1(O)CN2CCC1CC2 | inactive
71 | CN1CCc2cc3c(cc2[C@@H]1O)OCO3 | inactive
72 | C[C@H](CO)N1C[C@H](C)[C@@H](CN(C)C(=O)Oc2ccc3ccccc3c2)OCc2cnnn2CCCC1=O | inactive
73 | NC(=O)c1cn([C@H]2O[C@@H](CO)[C@H](O)[C@@H]2O)c2ncnc(N)c12 | active
74 | CNC(=O)Oc1cccc2ccccc12 | inactive
75 | COC(=O)[C@@]1(Cc2ccccc2CN=[N+]=[N-])N=C(c2ccc(OCCCO)cc2)O[C@H]1c1ccccc1N=[N+]=[N-] | inactive
76 | C[CH2][Hg][S]c1ccccc1C(=O)[O-].[Na+] | active
77 | N[C@@H](Cc1ccc(O)cc1)C(=O)NCC(=O)NCC(=O)O | inactive
78 | NCc1[nH]nc2cc(F)ccc12 | inactive
79 | CN1C[C@H](C(=O)N[C@]2(C)O[C@@]3(O)[C@@H]4CCCN4C(=O)[C@H](Cc4ccccc4)N3C2=O)C=C2c3cccc4[nH]cc(c34)C[C@H]21 | inactive
